# Hits are enriched below; roughly 19% of the tested compounds scored in any of these assays.
# S-ASM inh = blocks human secretory acid sphingomyelinase; AID 504937; placental ASM, HMU-PC fluorogenic substrate, 60 min; Potency, µM (titrated, usually from 57.5 µM), inactives show top-dose activity change, negative = inhibition, most hits filed as inhibitors; P17405; actives 0.006% (n = 340,000); note: potency is the fitted concentration of half-maximal effect
# Target sequence (P17405 47-631 limits assumed): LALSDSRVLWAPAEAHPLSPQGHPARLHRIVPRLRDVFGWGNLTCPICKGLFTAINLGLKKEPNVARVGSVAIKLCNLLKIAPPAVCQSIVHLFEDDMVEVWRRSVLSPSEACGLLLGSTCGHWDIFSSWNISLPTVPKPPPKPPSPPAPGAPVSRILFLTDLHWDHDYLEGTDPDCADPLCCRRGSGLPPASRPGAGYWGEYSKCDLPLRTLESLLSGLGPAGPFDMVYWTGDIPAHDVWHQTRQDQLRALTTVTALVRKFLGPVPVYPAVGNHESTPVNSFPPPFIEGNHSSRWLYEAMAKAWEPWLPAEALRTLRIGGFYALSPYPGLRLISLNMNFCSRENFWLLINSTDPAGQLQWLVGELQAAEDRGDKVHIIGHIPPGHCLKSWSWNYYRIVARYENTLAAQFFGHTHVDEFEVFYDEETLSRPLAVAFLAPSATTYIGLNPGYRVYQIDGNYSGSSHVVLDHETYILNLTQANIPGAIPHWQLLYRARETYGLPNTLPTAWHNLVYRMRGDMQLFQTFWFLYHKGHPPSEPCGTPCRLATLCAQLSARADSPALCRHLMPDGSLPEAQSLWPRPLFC
#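 qHTS format. ASM enzyme prepared from human placenta hydrolyses the fluorogenic substrate HMU-PC0 (9 uM final) over 60 min at 37 °C after a 10 min compound preincubation.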
# TGFb SMAD3 inh = inhibitors of TGF-b signaling | actives 1.2% (n = 410,000) | Potency, µM (highest dose often 46.1 µM), for inactives: top-dose activity, negative = inhibition, usual class: inhibitors | HepG2 CAGA-GFP TGF-b/SMAD3 reporter, GFP fluorescence, 18 h; TGF-beta stimulated, 500 pg/mL final; note: potency is the fitted concentration of half-maximal effect; % is set by controls: 0 for no effect and ±100 for the full control effect; nearly all actives have a fitted effect of over 65% in size
#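 Smad-responsive CAGA-GFP expression was quantified in HEPG2 cells exposed to compounds and 500 pg/mL final TGF-beta for 18 h at 37 degrees C; unstimulated wells defined full inhibition.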
# DT40 TDP1 CPT = growth inhibition of DT40 Tdp1-/-;hTDP1 cells with camptothecin (screen for TDP1 inhibitors). chicken DT40 Tdp1-/-;hTDP1 cells + 20 nM CPT, ATP luminescence, 48 h. Potency, µM (highest dose often 46.2 µM), for the others: top-dose activity change, negative = growth inhibition, usual class: inhibitors. actives 12% (n = 420,000). AID 686979; note: potency is the fitted concentration of half-maximal effect; % is set by controls: 0 for no effect and ±100 for the full control effect; nearly all actives have a fitted effect of over 55% in size
#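 Cell growth measured by CellTiter-Glo luminescence after a minimum 48 h, 37 C compound exposure with 20 nM CPT in Tdp1-knockout DT40 cells stably expressing hTDP1, seeded 400/well; qHTS titration format.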
# TDP1 cell noCPT = qHTS for Inhibitors of human tyrosyl-DNA phosphodiesterase 1 (TDP1): qHTS in cells in absence of CPT; DT40 Tdp1-/- hTDP1 cells, no CPT, ATP luminescence, 48 h; Potency, µM (highest dose often 46.2 µM), without a hit: at the highest dose activity change, negative = growth inhibition, usual class: inhibitors; actives 15% (n = 420,000); AID 686978, 2013; note: potency is the fitted concentration of half-maximal effect; % is set by controls: 0 for no effect and ±100 for the full control effect; nearly all actives have a fitted effect of over 55% in size
#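 Growth kinetics read by CellTiter-Glo luminescence after ≥48 hr at 37 °C. Cells: DT40 Tdp1-/- stably carrying human TDP1, 400 per well, compound exposure in the absence of CPT (DMSO vehicle).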
# HepG2 tox = counter-screen for TGF-b inhibitors: cytotoxicity in HepG2 cells | HepG2 CAGA-GFP viability, ATP luminescence, 18 h | Potency, µM (top dose mostly 46.1 µM), inactives show at the top dose activity change, negative = cytotoxicity, most hits filed as cytotoxic | actives 0.76% (n = 410,000); note: potency is the fitted concentration of half-maximal effect
#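 CellTiter-Glo luminescence gave cytotoxicity after 18 hours at 37 degrees C. The cells were HepG2 CAGA-GFP in 1% FBS DMEM, stimulated with 500 pg/mL TGF-beta after compound addition. %Activity was normalised to no-cell wells (complete cell-killing) and DMSO (no toxicity), and curves were fitted and classified.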
# IL1B secr inh = inflammasome signaling inhibition, IL-1 beta readout. AID 743279. activity change, % at 57.5 µM. actives 4.7% (n = 360,000). THP-1 LPS/ATP IL-1B secretion, AlphaLISA, 16 h; active compounds read low; in the data active = activity change below about -50%; inconclusive = mostly about -30% to -49%; note: % is set by controls: 0 for no effect and ±100 for the full control effect
#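 THP-1 cells pretreated 1 hr with compounds (up to 57.5 uM final), then stimulated with LPS (250 ng/mL final) plus ATP (1.25 mM final); secreted IL-1B measured by AlphaLISA after 16 hr, decreased signal indicating inhibition.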
# * marks the source's active call; other numbers are inactive results; i = inactive; ? = inconclusive; / = no result given; [ ] = dose if it differs, or a comment. Unless noted, calls come from the whole dose curve; as a rule, active = well fitted curve in the direction sought with a large enough effect; inconclusive = small, poorly fitted or top-dose-only effect, or another doubt; inactive = no such curve, though single readings can be large; an effect the other way counts as inactive or inconclusive.
SMILES,S-ASM inh,TGFb SMAD3 inh,DT40 TDP1 CPT,TDP1 cell noCPT,HepG2 tox,IL1B secr inh
COc1ccc(CC2(CO)CCN(Cc3cnc(-c4ccccc4C)nc3)CC2)cc1,-1%,?,?,13µM*,-23%,4
CC(C)c1c(C(=O)NCCN2CCOCC2)cnn1-c1nccc(-c2ccco2)n1,/,/,5%,-15%,/,/
CC(=O)Nc1ccc(S(=O)(=O)NCC2CCC(C(=O)NCCN(CC(C)C)CC(C)C)CC2)cc1 (stereo not given),/,1%,-29%,?,2%,/
CCOc1ccc(C(=O)Nc2ccc(S(=O)(=O)Nc3nc(C)cc(C)n3)cc2)cc1OC,/,-9%,-28%,-20%,4%,/
Cc1ccccc1C1(CC(=O)N2CCCCC2c2cccnc2)CC(=O)N(C2CCCC2)C1=O (stereo not given),/,/,-4%[9.04 µM],?,/,/
O=C(Nc1ccccc1Cl)c1cc(C2CCCN(S(=O)(=O)c3cccs3)C2)on1 (stereo not given),/,?,-23%,-12%,11µM*,25
CC(=O)Nc1cccc(-c2ccnc3c2CC(C(=O)Nc2ccc4c(c2)OCO4)O3)c1 (stereo not given),/,-6%,2.9µM*,4.6µM*,-8%,17
Cc1nn(Cc2ccc(Cl)c(Cl)c2)c(C)c1NC(=O)c1noc2c1CCCCC2,-5%,-14%,12µM*,13µM*,-22%,-19
CCCCC(=O)NC(NC(=S)N1CCCCCC1)C(Cl)(Cl)Cl (stereo not given),7%,-4%,13µM*,13µM*,3%,-5
C/C=C/c1cccc(-c2nc(C(=O)NC3CCC3)cc3c2[C@H](CCO)N(S(=O)C(C)(C)C)C3)c1 (stereo not given in full),/,?,?,?,4%,-19
COc1ccc(NC(=O)C2(C)Cc3c(-c4ccc5c(c4)OCO5)ccnc3O2)cc1 (stereo not given),/,?,4.1µM*,2.9µM*,-17%,37
COc1cc(O)c(CCC(=O)c2cc(OC)c(OC)c(OC)c2)c(OC)c1,0%,-14%,21µM*,15µM*,3%,9
CCOC(=O)C1CCN(C(=O)CCc2nnc3ccc(N4CCN(C)CC4)nn23)CC1,8%,0%,-7%,23%,-1%,9
CCc1cnc2c(c1SCC(=O)c1ccc(OC)cc1)c(=O)n(C)c(=O)n2C,/,?,12µM*,12µM*,-20%,/
COc1ccc(NS(=O)(=O)c2csc(C(=O)Nc3ccccc3)c2)cc1,-17%,?,?,?,-55%,0
COc1nc(Nc2ccc([N+](=O)[O-])cc2)nc(NC2CCCCC2)n1,-22%,1%,?,?,-8%,-78*
O=C(C1=C[C@@H](c2ccc(Br)cc2)C[C@@H](OCc2ccc(CO)cc2)O1)N1CCN(Cc2ccc3c(c2)OCO3)CC1,-9%,-27%,?,18µM*,-1%,-25
CSc1ccc(OC2(C)CCN(Cc3ccc4c(c3)OCCO4)C2)cc1 (stereo not given),/,?,26µM*,?,-27%,-11
COc1ccc(OCCNc2cc(N3CCCCC3)ccc2[N+](=O)[O-])cc1,-23%,6%,18µM*,23µM*,-22%,?
O=C(NCc1ccccc1)C(c1ccncc1)n1c(=O)c(-c2cc3ccccc3[nH]2)nc2ccccc21 (stereo not given),/,/,?,?,/,-29
CC(c1ccccc1)n1ccnc1CO (stereo not given),/,-2%,2%,-6%,-11%,-3
CCc1cccc(C)c1Nc1c(-c2ccc(SC)cc2)nc2sccn12,/,20µM*,?,23µM*,-39%,/
O=C1Nc2cc(C(=O)N3CCOCC3)ccc2S/C1=C/c1ccccc1F,/,-17%,16µM*,?,-32%,-20
O=C(N/N=C/C=C/c1ccccc1)c1cccc(Br)c1,-9%,-11%,?,21µM*,-22%,-26
O=C(/C=C/NNC(=O)c1ccccc1O)c1ccccc1,-10%,-23%,?,16µM*,-20%,-3
SMILES,S-ASM inh,TGFb SMAD3 inh,DT40 TDP1 CPT,TDP1 cell noCPT,HepG2 tox,IL1B secr inh
Fc1ccc(Cn2cc(C(=S)N3CCOCC3)c3ccccc32)cc1,-1%,1%,?,?,-18%,2
O=c1[nH][nH]c(=O)n1-c1ccccc1,1%,-14%,-3%,16%,-5%,11
Cc1cc(NS(=O)(=O)c2ccc(NC(=O)COc3ccccc3[N+](=O)[O-])cc2)no1,-1%,15%,1%,10%,0%,11
CCOC(=O)C1=C(C)N(C)C(C)=C(C(=O)OCC)C1c1ccc(Cl)cc1,-28%,?,?,?,-64%,?
COc1cc(/C=N\Nc2nc3ccccc3o2)cc(OC)c1OC,3%,-26%,?,?,-33%,?
CCN(C(=O)CN1C(=O)/C(=C/c2ccccc2)SC1=S)C1CCS(=O)(=O)C1 (stereo not given),-17%,-1%,23µM*,?,-6%,-10
O=C(CCl)Nc1cn(-c2ccccc2)nc1-c1ccccc1,-1%,?,2.9µM*,3.7µM*,22µM*,-97*
CCCCCNC(=O)C(c1ccncc1)n1c(=O)c(-c2ccccc2)nc2ccccc21 (stereo not given),/,/,?,?,/,-12
COc1ccc(-c2noc(-c3ccc(NCc4ccc(C)cc4)c([N+](=O)[O-])c3)n2)cc1OC,/,-13%,-2%,3%,-19%,/
Cc1nc(Nc2ccc(Br)cc2Br)c([N+](=O)[O-])c(=O)[nH]1,-2%,-5%,/,/,-14%,/
O=C(NCCC1=CCCCC1)c1ccc2c(=O)n3c(nc2c1)CCCCC3,-1%,-10%,?,?,-24%,3
COc1ccc(N(C(=O)c2csnn2)C(C(=O)NC2CCCC2)c2cccs2)cc1 (stereo not given),-1%,-8%,?,-26%,4%,6
COc1ccc(N(Cc2cc3cccc(C)c3[nH]c2=O)S(=O)(=O)c2ccc(Cl)cc2)cc1,7%,-3%,?,23µM*,-26%,4
N#C/C(=C\c1ccc(Cl)cc1)C(=O)NCC1CCCO1 (stereo not given),/,2%,?,?,-25%,/
CCOC(=O)C1(CCCc2ccccc2)CCN(C2CCN(C(C)=O)CC2)CC1,2%,-13%,?,?,-17%,0
C/C(=N\NC(=O)CSc1nc2ccccc2s1)c1cccnc1,0%,?,?,?,-8%,24
Cc1ccc(C)c(N2CCN(C(=O)CC3Sc4ccccc4NC3=O)CC2)c1 (stereo not given),-16%,?,18µM*,16µM*,-24%,-28

# Screening data as filed in PubChem.
